Drawing on PubChem BioAssay AID435022 (Sanford-Burnham Center for Chemical Genomics, 2010), this text covers inhibition for 60 molecules.

Hit rate of the full screen: of about 330,000 compounds, about 1,100 (0.33%) were called active. Cut-off read from the data, not from the text of the source: active = inhibition above about 35%; inactive = the rest. The full list was thinned out, with actives kept by preference.

The assay can be described thus: lowers stimulated NF-kB luciferase signal in 697 B cells – cell-based, luminescence, uHTS, B-cell NF-kB inhibitor project, primary screen (AID 435022). To be noted: 697 B-cell NF-kB luciferase reporter, PMA/ionomycin, 16 h; at 4 µM; stronger effect = higher value.
For orientation: inhibition means the relative decrease from the control value, in per cent. As for `Cc1ccc(Cn2c(SCC(=O)N/N=C/c3ccccc3OCC(=O)O)nc3ccccc32)cc1`, the inhibition is 3.74% (inactive).

In the case of `COc1cc(/C=C2/SC(=S)N(Cc3ccccc3)C2=O)cc(OC)c1O`, the inhibition is 18.2% (inactive).

`Cn1c(CCc2ccccc2)nnc1SCC(N)=O`: the inhibition was -1.05% (inactive).

Consider `CC1=C(C(=O)OC2CCCCC2)C(c2cccnc2)n2ncnc2N1` (stereo not given), for which the inhibition was -21.7% (inactive).

`CSc1ncccc1C(=O)OCc1ccc(Br)cc1`: the inhibition was 5.14% (inactive).

Regarding `COc1ccc(C2C=C(c3ccc(Br)cc3)Nc3nc(NS(C)(=O)=O)nn32)cc1` (stereo not given), the inhibition was 8.48% (inactive).

With `O=C(Nc1ccc(-c2csc(Nc3cccc(C(F)(F)F)c3)n2)cc1)c1cccc(C(F)(F)F)c1`, the inhibition is -26.3% (inactive).

On to `CCc1ccc(CNC(=O)CCc2nc(-c3cccs3)no2)cc1`, for which the inhibition was -6.74% (inactive).

With `CC1(C)Oc2ccc3ccc(=O)oc3c2/C(=N/O)C1=O`, the inhibition was -15.2% (inactive).

For `CC(NCc1cccs1)C(=O)Nc1cc(Cl)cc(Cl)c1` (stereo not given), the inhibition was 7.31% (inactive).

On to `O=C(C1CCC1)N1CCc2cc(S(=O)(=O)NCc3cccnc3)ccc21`, for which the inhibition is -30.3% (inactive).

Regarding `CCOc1cc(C(=O)N2CCc3cc(OC)c(OC)cc3C2)ccc1OC(F)F`, the inhibition is 39.7% (active).

`COc1ccc2[nH]c(C(=O)N/N=C/c3cc(OC)c(OC)c(OC)c3)cc2c1`: the inhibition was -5.61% (inactive).

Regarding `O=C(NCCCN1CCOCC1)c1cc(-c2cccc(O)c2)on1`, the inhibition was 14.1% (inactive).

Regarding `COc1ccc(NC(=O)c2sccc2SCC#N)cc1`, the inhibition is 0.298% (inactive).

For `CC(C)(C)c1ccc(OC2=CS(=O)(=O)c3ccccc32)cc1`, the inhibition is -29.9% (inactive).

On to `CN(C(=O)COc1nnc(-c2cccs2)c(-c2cccs2)n1)c1ccccc1`, for which the inhibition was 2.99% (inactive).

Regarding `COc1ccc2cc(CCl)c(Cl)nc2c1`, the inhibition is -1.58% (inactive).

For `C=CCn1c(C)cc(C2=NNC(=NCC)SC2)c1C`, the inhibition was 37.3% (active).

With `CCOc1ccc(/C=C2\SC(=S)N(NC(=O)c3ccncc3)C2=O)cc1OC`, the inhibition is -7.88% (inactive).

Turning to `CCOC(=O)CSC1=N/C(=C/c2ccc(-n3cncn3)cc2)C(=O)N1C(C)=O`, the inhibition was 6.08% (inactive).

With `NC(=O)C1CCN(C(=O)CC2C(=O)NCCN2Cc2cccc(Oc3ccccc3)c2)CC1` (stereo not given), the inhibition is -2.05% (inactive).

In the case of `COc1cccc(Oc2ccc(N)cc2)c1`, the inhibition was -22.3% (inactive).

For `O=S1(=O)N=C(N(CCO)/N=C/c2ccccc2F)c2ccccc21`, the inhibition is 11.3% (inactive).

In the case of `Cc1ccc(-n2ncc3c2CCCC3NC(=O)c2cnccn2)cc1C` (stereo not given), the inhibition is -27.6% (inactive).

In the case of `COc1ccc(C(=O)n2nc(-c3ccc(Cl)cc3)nc2N)cc1OC`, the inhibition was 39.3% (active).

On to `O=C(NCc1ccccc1CN1CCCC1)C1CCN(S(=O)(=O)c2ccc(Cl)cc2)CC1`, for which the inhibition was -7.16% (inactive).

`COc1ccc(CNC(=O)C2CCC(CNc3c(N4CCOCC4)c(=O)c3=O)CC2)cc1` (stereo not given): the inhibition is -4.3% (inactive).

Consider `Cn1c(=O)n(C)c2cc(C(=O)Nc3ccc(Br)cc3)ccc21`, for which the inhibition was 9.51% (inactive).

`COc1ccc(CNc2nc(NCc3ccc(OC)cc3)c3ncn(C4CCCC4)c3n2)cc1`: the inhibition was -55.3% (inactive).

`O=C(O)CCn1c(O)c(C=C2N=c3ccccc3=N2)sc1=S`: the inhibition was 55.2% (active).

As for `O=C(O)CN(Cc1ccco1)S(=O)(=O)c1ccccc1`, the inhibition is 18.8% (inactive).

As to `CC1(C)Oc2ccc3ccc(=O)oc3c2/C(=C/NCCO)C1=O`, the inhibition is 5.05% (inactive).

Regarding `CCOc1ccc(C(=O)Nc2cc(Cl)ccc2-n2cncn2)cc1OC`, the inhibition is 14% (inactive).

With `CCn1c(O)c(N=NC(=O)c2cccc(S(=O)(=O)N3CCCCC3)c2)c2ccccc21`, the inhibition was -4.54% (inactive).

In the case of `CN1CC(c2ccccc2)C2(COc3ccccc3C2=O)C12C(=O)Nc1ccccc12` (stereo not given), the inhibition is 11.7% (inactive).

`Cc1ccc(O)c(NC(=S)NC(=O)COc2ccc(Br)cc2)c1`: the inhibition was -17.9% (inactive).

Turning to `Cc1ccc(O)c(NC(=O)COc2cc(C)ccc2C)c1`, the inhibition was 40.5% (active).

With `C/C(=N\Nc1nc(N2CCOCC2)nc(N2CCOCC2)n1)c1ccc([N+](=O)[O-])cc1`, the inhibition is 5.8% (inactive).

Turning to `Cc1cc(C(=O)O)c(S(C)(=O)=O)s1`, the inhibition was 4.07% (inactive).

Consider `O=C1Nc2ccc(Br)cc2/C1=N/N=C/C1=C(N2CCOCC2)C(=C\c2ccccc2)/CC1`, for which the inhibition was 13.3% (inactive).

For `COc1ccc(CNC(=O)C2CCN(S(C)(=O)=O)CC2)cc1`, the inhibition was 3.89% (inactive).

`CCCCC(CC)CNC(=O)C(=O)C1C(=O)Nc2ccccc21` (stereo not given): the inhibition is 13.5% (inactive).

Consider `O=Cc1c(NCCCN2CCCC2=O)c2ccccc2[nH]c1=O`, for which the inhibition is 4.36% (inactive).

Turning to `CN(Cc1nc(-c2cnccn2)no1)Cc1n[nH]c2c1CCCCC2`, the inhibition was 2.89% (inactive).

As for `CC[n+]1cc(C)ccc1/C=C/c1ccc(N(C)C)cc1`, the inhibition was 42.6% (active).

With `OCCCNc1nccc(-c2cc(Nc3cccc(Cl)c3)ncn2)n1`, the inhibition was 67.2% (active).

Consider `O=c1[nH]c(-c2ccccc2)c(-c2ccccc2)[nH]1`, for which the inhibition was 35.4% (active).

Consider `COC(=O)Cn1c2ccc(C)cc2c2nc(C)sc21`, for which the inhibition is 20.4% (inactive).

With `C/C(=N\Nc1nc(Nc2ccccc2)nc(N2CCOCC2)n1)c1cccs1`, the inhibition is 39.3% (active).

As to `CC1CCCCN1C(=O)Cn1c(=O)oc2cc(S(=O)(=O)N3CCCCC3)ccc21` (stereo not given), the inhibition was 4.87% (inactive).

`CC(C)C[C@@H](N)c1nnc(SCC(=O)c2ccc(Cl)cc2)o1`: the inhibition is 67.6% (active).

For `COc1ccc(C(=O)NC2CCCc3c2cnn3-c2cccc(C)c2C)c(OC)n1` (stereo not given), the inhibition was -399% (inactive).

For the molecule `CC(=O)c1nc(N2C(=O)C3CC=C(C)CC3C2=O)sc1C` (stereo not given), the inhibition is 23.1% (inactive).

Turning to `NCCCC[C@@H]1NC(=O)[C@H](CCC(=O)O)NC(=O)c2cc([N+](=O)[O-])cc(I)c2NCC[C@@H](C(N)=O)NC1=O`, the inhibition was 18.3% (inactive).

As to `O=C1c2ccccc2S(=O)(=O)N1Cc1c(F)cccc1Cl`, the inhibition was -1.55% (inactive).

Take `O=C(COC(=O)c1ccc([N+](=O)[O-])cc1Cl)NC(=O)c1ccccc1`: the inhibition was -5.46% (inactive).

On to `Cc1ccc(/C=C2/SC(=S)N(CCC(=O)NCCCN3CCOCC3)C2=O)cc1`, for which the inhibition was -16.3% (inactive).

On to `CC1CCN(S(=O)(=O)c2ccc3c(c2)n(C)c(=O)n3C)CC1`, for which the inhibition is 7.77% (inactive).

As for `NC(=O)CC(NC(=O)Cc1cccc2ccccc12)c1ccc(NCc2cc(F)ccc2F)c([N+](=O)[O-])c1` (stereo not given), the inhibition was 9.25% (inactive).
